miR-21 act: qHTS Assay for Modulators of miRNAs and/orActivators of miR-21; HeLa miR-21 FLuc reporter, luciferase, 48 h; Potency, µM (highest dose often 38.3 µM), most hits filed as activators; 340,000 tested, under 10 active;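 further: miR-21 action dims this reporter so a rising signal means less miR-21 action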
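HeLa cells stably expressing CMV-driven firefly luciferase with a downstream miR-21 binding sequence, endogenously expressing miR-21, were treated with titrations (up to about 40uM final) for 48 hours at 37 degree Celsius. Luciferase luminescence was read after lysis.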
uPA surface inh: qHTS for Inhibitors of Cell Surface uPA Generation | 0.31% of 330,000 active | AID 540303, 2011 | cell surface uPA generation assay, qHTS | Potency, µM (series often up to 38.3 µM), hits mostly inhibitors; active means well fitted inhibition curve with a large enough effect; inconclusive means small, poorly fitted or top-dose-only effect; inactive means no such curve, though single readings can be large or run the other way; tested in mouse RAW 264.7 cells; further: nearly all actives have a fitted effect of over 55% in size
DT40 TDP1 no CPT: qHTS for Inhibitors of human tyrosyl-DNA phosphodiesterase 1 (TDP1): qHTS in cells in absence of CPT; DT40 Tdp1-/- hTDP1 cells, no CPT, ATP luminescence, 48 h; 15% of 420,000 active; Potency, µM (series often up to 46.2 µM), actives largely listed as inhibitors; further: nearly all actives have a fitted effect of over 55% in size
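Camptothecin absent (DMSO only). Human TDP1-complemented DT40 knockout cells, 400 cells/well, 37 °C for minimum 48 hr; ATP measured via CellTiter-Glo, 30 min dark incubation, luminescence.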
TDP1 block: qHTS Assay for Inhibitors of Tyrosyl-DNA Phosphodiesterase (TDP1); AID 485290, 2010; 0.28% of 350,000 active; Tyrosyl-DNA phosphodiesterase 1 (Homo sapiens), Q9NUW8; Potency, µM (doses to about 130 µM), most hits filed as inhibitors; recombinant TDP1, AlphaScreen DNA substrate cleavage; further: nearly all actives have a fitted effect of over 40% in size
Target sequence (Q9NUW8 whole entry, looked up): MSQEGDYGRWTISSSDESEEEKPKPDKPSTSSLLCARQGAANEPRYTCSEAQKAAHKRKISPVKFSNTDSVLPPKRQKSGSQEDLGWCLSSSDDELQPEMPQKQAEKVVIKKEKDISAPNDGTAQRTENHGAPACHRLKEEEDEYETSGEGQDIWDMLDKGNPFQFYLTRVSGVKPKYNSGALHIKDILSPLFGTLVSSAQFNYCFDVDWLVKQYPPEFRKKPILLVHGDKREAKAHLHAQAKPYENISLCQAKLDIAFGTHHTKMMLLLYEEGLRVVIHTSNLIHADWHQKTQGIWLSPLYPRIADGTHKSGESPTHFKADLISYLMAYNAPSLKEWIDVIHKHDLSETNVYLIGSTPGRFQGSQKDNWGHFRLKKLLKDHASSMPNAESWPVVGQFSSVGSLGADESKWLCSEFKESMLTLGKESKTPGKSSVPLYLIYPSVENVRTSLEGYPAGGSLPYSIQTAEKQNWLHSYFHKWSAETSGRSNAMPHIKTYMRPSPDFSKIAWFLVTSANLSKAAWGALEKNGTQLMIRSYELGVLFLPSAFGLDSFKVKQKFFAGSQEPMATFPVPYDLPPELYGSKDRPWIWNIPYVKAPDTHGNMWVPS
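Compounds were preincubated with Tdp1 (1 nM final) for 15 min at room temperature before substrate (15 nM final) started a 5 min reaction; beads (10 ug/ml final) were then added for 10 min before AlphaScreen detection.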
DT40 TDP1 CPT: qHTS for Inhibitors of human tyrosyl-DNA phosphodiesterase 1 (TDP1): qHTS in cells in presence of CPT; chicken DT40 Tdp1-/-;hTDP1 cells + 20 nM CPT, ATP luminescence, 48 h; Potency, µM (series often up to 46.2 µM), most hits filed as inhibitors; 12% of 420,000 active; AID 686979, 2013; further: nearly all actives have a fitted effect of over 55% in size
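Chicken DT40 Tdp1-/- cells stably complemented with human TDP1 were seeded at 400 cells/well in medium containing 20 nM camptothecin, exposed to pin-transferred compounds, and grown at 37 °C for at least 48 hr. Viability was read as ATP luminescence.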
A number is an active result; – = inactive; ? = inconclusive; · = not tested or not shown. Hits are enriched below; roughly 16% of the tested compounds scored in any of these assays. Unless noted, the call rests on the fitted dose curve; in most records, active means well fitted curve in the direction sought with a large enough effect; inconclusive means small, poorly fitted or top-dose-only effect, or another doubt; inactive means no such curve, though single readings can be large; an effect the other way counts as inactive or inconclusive.

SMILES	miR-21 act	uPA surface inh	DT40 TDP1 no CPT	TDP1 block	DT40 TDP1 CPT
O=S(=O)(CCc1nnc(-c2ccc(Br)cc2)o1)c1ccc(Cl)cc1	–	–	–	–	–
Cc1ccc(NC(=O)C2CCCN(S(=O)(=O)c3c(C)nn(C)c3C)C2)c(C)c1 (centres undefined)	–	·	?	–	?
CC(C)(C)OC(=O)N1CCC(CC2CC(c3ccncc3)=NO2)(C(=O)O)CC1 (centres undefined)	·	–	–	–	–
Cc1sc2ncnc(NCC3CCCO3)c2c1C (centres undefined)	–	–	9.2µM	–	16.4µM
Cc1ccc(CN2CC(C(=O)Nc3ccc(S(=O)(=O)Nc4cc(C)nc(C)n4)cc3)CC2=O)cc1 (centres undefined)	–	–	–	–	–
O=C(NCC1CCCO1)c1sc2ccccc2c1Cl (centres undefined)	–	–	–	–	–
O=C(CCC1CCCC1)Nc1cc(Cl)ccc1N1CCOCC1	·	–	?	–	?
CCN1C/C(=C\c2cccc([N+](=O)[O-])c2)C(=O)/C(=C/c2cccc([N+](=O)[O-])c2)C1	–	–	0.92µM	–	0.651µM
Cc1ccc(NC(=O)c2ccc(OC(=O)COc3ccc(Cl)cc3C)cc2)cc1	–	–	–	–	–
Cc1ccc(C(=O)N2CCc3cc(CNS(=O)(=O)c4cccs4)ccc32)cc1	–	·	18.4µM	–	14.6µM
CC(O)CNCCNCc1c(OCc2ccccc2)ccc2ccccc12 (centres undefined)	–	?	23µM	–	16µM
COc1ccc(-n2c(-c3ccc(Br)cc3)n[nH]c2=S)cc1	–	–	?	·	?
O=C(/C=C/c1ccccc1)NC(=S)NNC(=O)Cc1cccs1	–	–	18.4µM	–	?
COc1ccc(C2NC(=O)C(C)S2)cc1 (centres undefined)	–	·	–	–	–
Cc1ccc(-c2nc(CNC(=O)Nc3ccccc3)c(C)o2)cc1	–	·	?	–	?
Cc1ccc(C(=O)O/N=C\c2ccc(N3CCCCC3)c([N+](=O)[O-])c2)cc1	–	–	13µM	–	?
O=C(c1ccccc1)N1N=C(c2ccccc2)CC1(O)C(F)(F)F (centres undefined)	–	–	–	·	–
Cc1cc(C)c2nc(Nc3nc(CSc4nc5ccccc5[nH]4)cc(=O)[nH]3)nc(C)c2c1	·	–	?	·	–
Cc1nc(N2CCN(C(=O)c3ccco3)CC2)c2c3c(sc2n1)CC(C)CC3 (centres undefined)	–	2.8µM	16µM	–	21µM
CCN(C(=O)COC(=O)c1ccc(OC)c(S(=O)(=O)N(C)Cc2ccccc2)c1)C1CCS(=O)(=O)C1 (centres undefined)	·	–	–	–	–
Cc1ccc(S(=O)(=O)N2CCN(C(=O)COC(=O)CNC(=O)c3ccccc3F)CC2)c(C)c1	·	–	–	·	–
CCC(C)[C@H]1O[C@]2(C=C[C@@H]1C)C[C@@H]1C[C@@H](C/C=C(\C)[C@@H](O[C@H]3C[C@H](OC)[C@@H](O[C@H]4C[C@H](OC)[C@H](NC(C)=O)[C@H](C)O4)[C@H](C)O3)[C@@H](C)/C=C/C=C3\CO[C@@H]4[C@H](O)C(C)=C[C@@H](C(=O)O1)[C@]34O)O2 (some centres undefined)	·	·	2.7µM	·	4.2µM
CN(C)S(=O)(=O)c1ccc(C(=O)Nc2nnc(-c3ccco3)o2)cc1	–	–	?	–	20.6µM
O=C(c1ccco1)N1CCc2[nH]nc(-c3ccccc3)c2C1	–	–	–	–	–
CC1CCN(Cc2c(C(=O)N/N=C/c3ccc(C(F)(F)F)cc3)nnn2-c2nonc2N)CC1	–	–	?	–	?
SMILES	miR-21 act	uPA surface inh	DT40 TDP1 no CPT	TDP1 block	DT40 TDP1 CPT
COc1ccc(OC)c(-c2nc(C(=O)NCC3CCCO3)cc3c2[nH]c2ccccc23)c1 (centres undefined)	–	–	21µM	·	18µM
Nc1nc(NCc2ccc(Cl)c(Cl)c2)c2[nH]cnc2n1	·	·	13µM	–	?
CN(CCOC(=O)C1c2ccccc2Oc2ccccc21)C(C)(C)C	–	–	–	–	–
CCOc1ccc(S(=O)(=O)N(C(=O)c2ccncc2)c2ccc3oc(C)c(C(=O)OC)c3c2)cc1	?	·	0.92µM	·	1.03µM
Cc1cc(Nc2ccc(Cl)cc2C)nc(-n2nc(C)cc2C)n1	–	·	1.64µM	–	5.17µM
Cn1cc(CN2CCC(C(=O)N3CCCC3)CC2)c(-c2ccccc2F)n1	–	–	–	–	–
